Source: PubChem BioAssay (Tox21)
Values without a mark were called inactive. Activity calls are given as the source filed them. The call rests on the fitted dose curve; in most records, active means well fitted curve in the direction sought with a large enough effect in the repeat runs; inconclusive means weak or mixed curves; inactive means flat fitted curve, though single readings scatter.

Test: qHTS assay to test for compound auto fluorescence at 535 nm (green) in HEK293 cells (AID 720680)
Details: green autofluorescence 485/535 nm; series mostly up to 91.3 µM; fluorescence, % of fluorescein: at the top concentration
Description: U.S. Tox21 Program National Center for Advancing Translational Sciences [NCATS] NIH Chemical Genomics Center [NCGC] U.S. Environmental Protection Agency [EPA] National Institutes of Environmental Health Sciences [NIEHS] National Toxicology Program [NTP] U.S. Food and Drug Administration [FDA] Tox21 Assay Overview: Compound auto fluorescence often interferes with screening of the compound library against various biological targets and signaling pathways. Some of these compounds may have fluorophoric properties. Such properties may interfere with the assay outputs resulting in false positives and/or negatives. To decrease such complications and ensure the compound activities are relevant in terms of biological response, the Tox21 10K compound library was screened for auto fluorescence. From the fluorophores used as reporter signals in our screening assays, the auto fluorescence equivalencies of compounds against three fluorophores have been evaluated: Triamterene, Fluorescein and Rose Bengal sodium for blue, green and red fluorescence, respectively. The fluorescence intensities were measured using Excitation/Emission wavelengths at 405/460nm, 485/535nm and 540/590nm for blue, green and red labels, respectively. This assay includes the green fluorescence data.
Tox21 Assay Protocol Summary: 2,000 HEK293 cells in 5 uL of culture medium containing 10% dialyzed FBS per well were dispensed into black wall/clear bottom 1536-well plates using a Multidrop Combi Dispenser (Thermo Scientific). The assay plates were incubated for 4-5 hr at 37C to allow cell attachment to the well bottom, followed by the transfer of 23 nL compound or DMSO vehicle by a pintool work station (Kalypsys, San Diego, CA). After the assay plates were incubated overnight at 37C and 5% CO2, fluorescence intensities in the assay plates were measured by an Envision (PerkinElmer, Shelton, CT) plate reader using three labels for measuring blue, green and red fluorescence at […] 460, 535 and 590nm respectively.
On the % scale 0 is the no-effect control and ±100 the full control effect.

| Compound | fluorescence, % of fluorescein | outcome |
| --- | --- | --- |
| COc1cccc2c1cc([N+](=O)[O-])c1c(C(=O)O)cc3c(c12)OCO3 | -0.186% |  |
| C=CCC1=C(C)[C@@H](OC(=O)[C@@H]2[C@@H](C=C(C)C)C2(C)C)CC1=O | 0.0987% |  |
| CC(C)CC(N(C)C)C1(c2ccc(Cl)cc2)CCC1 (stereo not given) | -0.0112% [at 46 µM] |  |
| CC(=O)[C@H]1CC[C@H]2[C@@H]3CC[C@H]4C[C@H](O)CC[C@]4(C)[C@H]3C(=O)C[C@]12C | -0.0839% [at 46 µM] |  |
| O=NN1CCN(N=O)CC1 | -0.0103% |  |
| CSc1nc(N=[N+]=[N-])nc(NC(C)C)n1 | 0.0772% |  |
| CCCCOP(=O)(O)OCCCC | 0.0196% |  |
| CC(C)[N+](=O)[O-] | -0.0011% |  |
| COc1cccc(C(=O)NN(C(=O)c2cc(C)cc(C)c2)C(C)(C)C)c1C | -0.0659% |  |
| O=C(CCN1CC1)OCC(CO)(COC(=O)CCN1CC1)COC(=O)CCN1CC1 | 0.0208% |  |
| CCCCc1ccc(O)cc1 | 0.05% |  |
| CCC/C(=N\OCC)C1=C(O)CC(CC(C)SCC)CC1=O (stereo not given) | 0.061% |  |
| [O]=[Cd] |  | inactive |
| CCCCCCBr | 0.0102% [at 95.7 µM] |  |
| CCNc1nc(NC(C)C)nc(OC)n1 | -0.0239% |  |
| CC1=C(C(=O)Nc2ccccc2)S(=O)(=O)CCO1 | -0.0809% |  |
| CCOP(=S)(OCC)Oc1nc(Cl)n(C(C)C)n1 | 0.128% |  |
| ClCCOCOCCCl | -0.234% [at 95.7 µM] |  |
| C[C@H]1CCC[C@H](O)CCCCCc2cc(O)cc(O)c2C(=O)O1 |  | inactive |
| CCCSC(=O)Cl | 0.022% |  |

| Compound | fluorescence, % of fluorescein | outcome |
| --- | --- | --- |
| O=[N+]([O-])c1cccc2c([N+](=O)[O-])cccc12 | 0.0248% |  |
| COC(=O)COc1ccc(Cl)cc1Cl | -0.0641% |  |
| CC1=NNC(=O)N(/N=C/c2cccnc2)C1 | 0.0082% |  |
| CC(COc1ccc(Oc2ccccc2)cc1)Oc1ccccn1 (stereo not given) | 0.117% |  |
| CNC(=O)O/N=C(\C)SC | -0.0951% |  |
| O=C(NCO)NCO | 0.0342% [at 95.7 µM] |  |
| O=NN1CCCCC1 | 0.0018% |  |
| Nc1n[nH]c(N)n1 | 0.0547% [at 95.7 µM] |  |
| CCC1(c2ccccc2)C(=O)NC(=O)NC1=O |  | inactive |
| COc1ccc2c(c1OC)CN1CCc3cc4c(cc3C1C2)OCO4 (stereo not given) | -0.0571% [at 18.6 µM] |  |
| N#CCBr | -0.0231% [at 95.7 µM] |  |
| CCCCN(CCCCO)N=O | -0.0565% |  |
| [As]#[In] | 0.0226% |  |
| CCC1(c2ccccc2)C(=O)N=C(O)NC1=O (stereo not given) | 0.0518% |  |
| CCS(=O)(=O)CCSP(=O)(OC)OC | 0.0458% |  |
| CCS(=O)(=O)C(C)(C)S(=O)(=O)CC | 0.0081% [at 46 µM] |  |
| CCCCOC(=O)c1ccccc1N | -0.0286% |  |
| CC(=O)C(Cl)Cl | -0.0641% [at 95.7 µM] |  |
| CN1CCC(O)(c2ccc(F)cc2)C(C(=O)c2ccc(F)cc2)C1 (stereo not given) | -0.0044% [at 46 µM] |  |
| COC(=O)c1ccccc1S(=O)(=O)NC(=O)N(C)c1nc(C)nc(OC)n1 | 0.0244% [at 95.7 µM] |  |
